Source: PubChem BioAssay (NCI)
This is part of a sample that, as a whole, favours compounds with a hit. Of some 79,000 tested, about 15% had one in any assay. Activity calls are given as the source filed them. No stated cut-off is given here; in the data, active means growth inhibition above about 70%; inactive means the rest.

Columns and labels:
[1] = NCI Yeast Anticancer Drug Screen. Data for the rad50 strain (AID 155);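 further: 0% = growth of vehicle-only cultures of the same strain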; settings: S. cerevisiae rad50 strain growth inhibition; at 50.0 µM; active compounds read high
In short: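 Cells are treated with compound, grown, and their growth is then scored against vehicle-only cultures of the same repair-deficient yeast strain.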

[2] = NCI Yeast Anticancer Drug Screen. Data for the mec2-1 strain (AID 157); settings: S. cerevisiae mec2-1 strain, at 50.0 µM, active compounds read high
In short: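 Cells of the genetically defined mec2-1 yeast strain are incubated with test compound. Inhibition of growth is calculated against vehicle-treated controls.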

[3] = NCI Yeast Anticancer Drug Screen. Data for the sgs1 mgt1 strain (AID 161);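 further: 0% = growth of cultures given vehicle only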; settings: S. cerevisiae sgs1 mgt1 strain, at 50.0 µM, active compounds read high
In short: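 Genetically altered yeast, compound exposure, growth inhibition relative to vehicle.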

[4] = NCI Yeast Anticancer Drug Screen. Data for the cln2 rad14 strain (AID 165);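 further: 0% = growth equal to vehicle treated cultures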; settings: S. cerevisiae cln2 rad14 strain, at 50.0 µM, active compounds read high
In short: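 The screen exposed genetically defined yeast (cln2 rad14) to test compounds and scored growth inhibition relative to vehicle-treated controls.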

[5] = NCI Yeast Anticancer Drug Screen. Data for the bub3 strain (AID 167); settings: S. cerevisiae bub3 mutant strain, at 50.0 µM, active compounds read high
In short: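 Part of a panel of yeast mutants defective in DNA damage repair or cell cycle regulation. Each strain is grown with compound, and inhibition is calculated relative to solvent-treated cultures.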

[6] = NCI Yeast Anticancer Drug Screen. Data for the mlh1 rad18 strain (AID 175); settings: S. cerevisiae mlh1 rad18 strain growth inhibition; at 50.0 µM; active compounds read high
In short: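 Compound-treated yeast growth, normalised to vehicle controls. Strain bears defined DNA repair mutations.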

Measured: growth inhibition

Nc1c(OCc2ccccc2)cccc1C(=O)O
inactive: [1] -7.1% | [2] -9.5% | [3] 10.9% | [4] -47.5% | [5] -40.5% | [6] -12.2%

Cc1ccc(C(C)C)cc1NC(=O)c1c(Cl)c(Cl)c(Cl)c(Cl)c1C(=O)O
inactive: [1] 14.6% | [2] 9.8% | [3] 23.9% | [4] -32.4% | [5] 6.45% | [6] 23.3%

O=C1NC(Cc2ccc(O)cc2)C(=O)N1c1ccccc1O (stereo unspecified)
inactive: [1] 2.5% | [2] 0.95% | [3] 5.35% | [4] 2.5% | [5] -6.9% | [6] 3.5%

ClC(c1ccccc1)c1cccc2ccccc12 (stereo unspecified)
inactive: [1] 30.6% | [2] -2.45% | [3] 7.7% | [4] 21.5% | [5] 11.8% | [6] 41.6%

COc1ccc2c(c1)CN(C)c1ccc(OC)cc1CN2C
inactive: [1] 10.7% | [2] -18.6% | [3] 12.2% | [4] 12.4% | [5] 12.5% | [6] 24.6%

O=C1OC(c2cccc3ccc(Br)cc23)c2ccccc21 (stereo unspecified)
inactive: [1] 21.1% | [2] 0.5% | [3] 6.2% | [4] 19.5% | [5] 16.1% | [6] 3.45%

C=C1C(=O)OC2C=C(C)CC3C=C(CCC=C(C)CCC12)C(=O)O3 (stereo unspecified)
inactive: [1] 0.5% | [2] -33.5% | [3] -13.2% | [4] 4.9% | [5] -27.8% | [6] -17.7%

O=[N+]([O-])C(C(Cl)=C(Cl)Cl)=C(N1CCCCC1)N1CCCCC1
inactive: [1] -48.2% | [2] -19.5% | [3] -13.1% | [4] -22.1% | [5] -19.4% | [6] -13.9%

CC(=O)OC(OC(C)=O)c1cccc2ccccc12
inactive: [1] 3.05% | [2] -9.3% | [3] -5.8% | [4] -15.9% | [5] 16.9% | [6] -3.9%

CC(=O)OCC1OC(OC(C)=O)C(NC(=O)CN(Cc2ccccc2)S(C)(=O)=O)C(OC(C)=O)C1OC(C)=O (stereo unspecified)
inactive: [1] -8.6% | [2] 13.9% | [3] -16.1% | [4] -1.65% | [5] 0.35% | [6] -4.05%

Cc1ccc(NC(=S)Nc2ccccc2F)cc1
inactive: [1] -8% | [2] -13.2% | [3] -2.2% | [4] -28.8% | [5] 43.5% | [6] 10%

O=c1nc2oc(-c3ccccc3)cn2c(=O)n1-c1ncc(-c2ccccc2)o1
inactive: [1] 1.35% | [2] -6.9% | [3] 1.4% | [4] 22.4% | [5] 8.1% | [6] 6.05%

O=S(=O)(OC12CCCCC1CN1CCCCC1C2)c1ccc(Br)cc1 (stereo unspecified)
inactive: [1] 14.6% | [2] 9.5% | [3] -4.1% | [4] -3.1% | [5] 3.7% | [6] 12.8%

CC(C)(C)OC(=O)NC(CSSCC(NC(=O)OC(C)(C)C)C(=O)O)C(=O)O (stereo unspecified)
inactive: [1] -7.05% | [2] -10.2% | [3] -10.7% | [4] -3.45% | [5] -5.7% | [6] -6.4%

CCCCC/C(=N\NC(N)=O)C1=CCCCC1
inactive: [1] 13.1% | [2] 7.6% | [3] -9.6% | [4] -19.9% | [5] -25.4% | [6] 18.4%

C1CCCN(NC2=NCCO2)CC1
inactive: [1] 18.8% | [2] 4.8% | [3] 7.3% | [4] 5.95% | [5] 1.45% | [6] 25.9%

COc1ccc(C(=O)OCc2ccccc2CN2CCCCC2)cc1
inactive: [1] -4.75% | [2] -7.25% | [3] 11.4% | [4] -16.3% | [5] -14.2% | [6] -5.6%

Cc1ccc(S(=O)(=O)N(Cc2cccc([N+](=O)[O-])c2)c2ccc(C(=O)O)cc2)cc1
inactive: [1] 8.45% | [2] 4.55% | [3] 0.8% | [4] -12.7% | [5] 5.95% | [6] 21.1%

CNCCC(Oc1ccccc1OC)c1ccccc1 (stereo unspecified)
inactive: [1] 30.2% | [2] 8.9% | [3] -1.2% | [4] 10.8% | [5] 5.25% | [6] 19.1%

CCOC(=O)/C(Cc1cnc2ccccc2n1)=N\O
inactive: [1] -1% | [2] -4.4% | [3] -8.95% | [4] -52.5% | [5] 5.7% | [6] -24.9%

CCCCCCCCCCCCCCCCCCCCCCBr
inactive: [1] 4.95% | [2] 4.8% | [3] 16.8% | [4] 21.4% | [5] -2.75% | [6] 14.3%

CN(C)CCNC(=O)Cn1cc([N+](=O)[O-])c(=O)c2ccccc21
inactive: [1] -12.9% | [2] -13.1% | [3] -8.8% | [4] 18.9% | [5] -7.2% | [6] -31.1%

COc1cc([C@@H]2c3cc4c(cc3[C@@H](Nc3ccc(NC(=O)c5cc(NC(=O)c6cc([N+](=O)[O-])cn6C)cn5C)cc3)[C@H]3COC(=O)[C@H]23)OCO4)cc(OC)c1O
inactive: [1] 34% | [2] 31.6% | [3] 34% | [4] 9.2% | [5] 16.4% | [6] 6.45%

O=C(C(=O)c1cccc(C(=O)C(=O)c2ccccc2)c1)c1ccccc1
inactive: [1] 5.45% | [2] -10.6% | [3] -15.2% | [4] 17.3% | [5] -29% | [6] 9.5%

NC1=Nc2ncccc2C(=O)NN1
inactive: [1] -17.4% | [2] 19.5% | [3] 8.1% | [4] 17.8% | [5] 12.7% | [6] 24.8%

C=Cc1ccc(-c2ccccc2)cc1
inactive: [1] 7.1% | [2] -14.7% | [3] -25.5% | [4] -43.2% | [5] -5.8% | [6] -0.65%

CCCCCCCCCCCCCCCC(=O)OCC1OC(OC(=O)CCCCCCCCCCCCCCC)C(OC(=O)CCCCCCCCCCCCCCC)C(OC(=O)CCCCCCCCCCCCCCC)C1OC(=O)CCCCCCCCCCCCCCC (stereo unspecified)
inactive: [1] -19.8% | [2] -25.8% | [3] -19.9% | [4] -7.05% | [5] -24.7% | [6] -14.8%

C/C(=N/NC(=O)c1ccccc1O)c1ccc(/C(C)=N\NC(=O)c2ccccc2O)c2nc3cc(C)c(C)cc3nc12
inactive: [1] -41.2% | [2] -14.3% | [3] -31.4% | [4] 4.65% | [5] 6.7% | [6] -27.8%

CCCCCCCCCCCCCCCCCC(=O)N/N=C\c1ccc(O)c(OC)c1
inactive: [1] -11.6% | [2] -13.6% | [3] -9.35% | [4] -56.8% | [5] -2.55% | [6] 6.5%

COc1ccc(Nc2nc(NS(=O)(=O)c3cc(C)c(Cl)cc3S)n[nH]2)cc1
inactive: [1] 23.4% | [2] 27.9% | [3] 3.65% | [4] 24.9% | [5] 16.9% | [6] -4.9%

COc1ccc(C2=C(Cl)c3cc(OC)c(OC)cc3C2Cl)cc1OC (stereo unspecified)
inactive: [1] 41.5% | [2] 18.6% | [3] 21.9% | [4] 26.9% | [5] -6.15% | [6] 17.4%

CC(=O)NC(C(=O)O)C(C)(C)S (stereo unspecified)
inactive: [1] -1.85% | [2] -48.9% | [3] -4.7% | [4] 26.8% | [5] -33.2% | [6] 8.95%

Nc1ncnc2c1ncn2C1CCN(CCO)C1=O (stereo unspecified)
inactive: [1] -5.55% | [2] -5.55% | [3] -29.1% | [4] -17.4% | [5] -5.2% | [6] -14.8%

CNCSc1ccccc1
inactive: [1] -6.6% | [2] -19.9% | [3] -1.75% | [4] -11.6% | [5] -30.1% | [6] -1.45%

O=C(NNc1ccccc1)/C(=C/c1ccc2c(c1)OCO2)NC(=O)c1ccccc1
inactive: [1] 15.8% | [2] 9.5% | [3] -29.6% | [4] -6.2% | [5] 1.35% | [6] 4.55%

CC(C)N(C(=O)/C=C/C(=O)N(C(C)C)C(C)C)C(C)C
inactive: [1] 3.7% | [2] 27.1% | [3] -1.7% | [4] -2.05% | [5] 18.8% | [6] -9.6%

CC(=O)c1cc([N+](=O)[O-])c[nH]1
inactive: [1] 9.05% | [2] 1.45% | [3] 1.1% | [4] -19.1% | [5] 9.25% | [6] 0.5%

CCOC(=O)c1c(-c2ccccc2)n2c3c(cccc13)CC2
inactive: [1] 6.85% | [2] -5.2% | [3] -6.05% | [4] 6.15% | [5] 6.55% | [6] 27.5%

COC(=O)CCCCCCC/C=N/Nc1ccc([N+](=O)[O-])cc1[N+](=O)[O-]
inactive: [1] 6.9% | [2] 22% | [3] 4.7% | [4] 8.85% | [5] 7.3% | [6] 17.4%

CC1(O)CC(C(F)(F)F)(C(F)(F)F)OC1=O (stereo unspecified)
inactive: [1] -20.9% | [2] -42.7% | [3] -7.75% | [4] -28.9% | [5] -2.25% | [6] -13.9%

O=C(Nc1nc(C23CC4CC(CC(C4)C2)C3)cs1)c1cc2cc(Cl)ccc2oc1=O
inactive: [1] -32.2% | [2] -37.5% | [3] -2.35% | [4] 10.6% | [5] -28.1% | [6] -38%

CSC1C(=O)Nc2ccccc21 (stereo unspecified)
inactive: [1] -8.5% | [2] -17.6% | [3] 4.1% | [4] -13.1% | [5] -34.5% | [6] -3%

CC(Br)C1=CC(c2ccccc2)(c2ccccc2)c2ccccc21 (stereo unspecified)
active: [1] 97% | [2] 98% | [3] 97.9% | [4] 96.8% | [5] 97.3% | [6] 96.7%

CCOC(=O)C1=C(C(=O)c2ccc(C)cc2)C(c2c(Cl)cccc2Cl)C(C(=O)c2ccc(C)cc2)=C(C(=O)OCC)N1
inactive: [1] 18.4% | [2] 21.1% | [3] 37.8% | [4] 44.5% | [5] 54.9% | [6] 38%

CC(C)=CC(=O)OC1C2C(C)=CC(=O)C(O)C2(C)C2C3(O)OCC24C(CC(=O)OC14)C(C)C3O (stereo unspecified)
active: [1] 91.6% | [2] 92.4% | [3] 91.5% | [4] 91% | [5] 90.8% | [6] 91.2%

Nc1ccc2cc(S(=O)(=O)O)ccc2c1
inactive: [1] 3.95% | [2] 14.9% | [3] -21.1% | [4] -3.95% | [5] 0.95% | [6] -6.05%
